Experimental data published in PubChem BioAssay AID1159580 (chemical genetic matrix, 2015).
The whole screen tested about 5,500 compounds, of which about 2,000 (36%) were called active. About 18% were inconclusive and are not listed. Rule as the data show it: active = normalized growth mostly below about 0.91 (no sharp cut-off); inconclusive = no clear call, values can overlap the other calls; inactive = mostly above about 0.92. Some of the results follow.

Experiment: chemical genetic growth profiling, strain panel (AID 1159580);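 also: tested at 20 µM; growth read once vehicle control cultures reached saturation at 30 °C; 1 = growth at the plate median or of vehicle wells; lower values mean less growth of the strain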
Settings: growth OD

Measured: normalized growth

CNC(C)C(O)c1ccccc1 (centres undefined)
inactive: S. cerevisiae deletion strains, locus YJR043C, strain POL32, active compounds read low 0.999 | S. cerevisiae deletion strains, locus YJR066W, strain TOR1, active compounds read low 0.987 | S. cerevisiae deletion strains, locus YKL009W, strain mrt4, active compounds read low 1.01 | S. cerevisiae deletion strains, locus YKL068W, active compounds read low 1.01 | S. cerevisiae deletion strains, locus YKL085W, strain MDH1 (second series), active compounds read low 1 | S. cerevisiae deletion strains, locus YKL085W, strain MDH1, active compounds read low 1 | S. cerevisiae deletion strains, locus YKL160W, strain elf1, active compounds read low 1.02 | S. cerevisiae deletion strains, locus YKL190W, strain CNB1, active compounds read low 1.01 | S. cerevisiae deletion strains, locus YKR001C, strain vps1, active compounds read low 1.03 | S. cerevisiae deletion strains, locus YKR026C, strain gcn3, active compounds read low 1.01 | S. cerevisiae deletion strains, locus YKR091W, strain srl3, active compounds read low 1.01 | S. cerevisiae deletion strains, locus YLL001W, strain dnm1, active compounds read low 1.03 | S. cerevisiae deletion strains, locus YLL026W, active compounds read low 1.01 | S. cerevisiae deletion strains, locus YLL041C, strain sdh2, active compounds read low 1.01 | S. cerevisiae deletion strains, locus YLR027C, strain aat2, active compounds read low 1.02 | S. cerevisiae deletion strains, locus YLR039C, strain RIC1, active compounds read low 0.995 | S. cerevisiae deletion strains, locus YLR058C, strain SHM2, active compounds read low 1 | S. cerevisiae deletion strains, locus YLR102C, strain apc9, active compounds read low 1.02 | S. cerevisiae deletion strains, locus YLR113W, strain HOG1, active compounds read low 0.963 | S. cerevisiae deletion strains, locus YLR221C, strain rsa3, active compounds read low 1.01 | S. cerevisiae deletion strains, locus YLR258W, strain gsy2, active compounds read low 1.01 | S. cerevisiae deletion strains, locus YLR262C, strain YPT6 (second series), active compounds read low 1.01 | S. cerevisiae deletion strains, locus YLR262C, strain YPT6, active compounds read low 1.03 | S. cerevisiae deletion strains, locus YLR268W, strain sec22, active compounds read low 1.02 | S. cerevisiae deletion strains, locus YLR320W, strain mms22, active compounds read low 1.02 | S. cerevisiae deletion strains, locus YLR330W, strain CHS5, active compounds read low 1 | S. cerevisiae deletion strains, locus YLR342W, strain FKS1 (second series), active compounds read low 1 | S. cerevisiae deletion strains, locus YLR342W, strain FKS1, active compounds read low 1.02 | S. cerevisiae deletion strains, locus YLR357W, strain rsc2, active compounds read low 1.05 | S. cerevisiae deletion strains, locus YLR370C, strain arc18, active compounds read low 1.01 | S. cerevisiae deletion strains, locus YLR371W, strain rom2, active compounds read low 1.02 | S. cerevisiae deletion strains, locus YLR384C, strain iki3, active compounds read low 1.02 | S. cerevisiae deletion strains, locus YLR418C, strain cdc73, active compounds read low 1.04 | S. cerevisiae deletion strains, locus YML016C, strain PPZ1, active compounds read low 1.01 | S. cerevisiae deletion strains, locus YML032C, strain rad52, active compounds read low 1.03 | S. cerevisiae deletion strains, locus YML120C, strain ndi1, active compounds read low 1.02 | S. cerevisiae deletion strains, locus YML124C, strain tub3, active compounds read low 1.03 | S. cerevisiae deletion strains, locus YMR058W, strain fet3, active compounds read low 1.02 | S. cerevisiae deletion strains, locus YMR078C, strain ctf18, active compounds read low 1.03 | S. cerevisiae deletion strains, locus YMR125W, strain sto1, active compounds read low 0.996 | S. cerevisiae deletion strains, locus YMR129W, active compounds read low 1 | S. cerevisiae deletion strains, locus YMR205C, strain PFK2, active compounds read low 1.01 | S. cerevisiae deletion strains, locus YMR223W, strain ubp8, active compounds read low 1.02 | S. cerevisiae deletion strains, locus YMR231W, strain pep5, active compounds read low 1.01 | S. cerevisiae deletion strains, locus YMR307W, strain GAS1, active compounds read low 1.02 | S. cerevisiae deletion strains, locus YNL067W, strain RPL9B, active compounds read low 1 | S. cerevisiae deletion strains, locus YNL071W, strain lat1, active compounds read low 1.02 | S. cerevisiae deletion strains, locus YNL128W, strain TEP1, active compounds read low 1.02 | S. cerevisiae deletion strains, locus YNL183C, strain NPR1, active compounds read low 0.971 | S. cerevisiae deletion strains, locus YNL209W, strain ssb2, active compounds read low 1.01 | S. cerevisiae deletion strains, locus YNL233W, strain BNI4, active compounds read low 1 | S. cerevisiae deletion strains, locus YNL248C, strain rpa49, active compounds read low 1.01 | S. cerevisiae deletion strains, locus YNL250W, strain rad50, active compounds read low 1.02 | S. cerevisiae deletion strains, locus YNL271C, strain bni1, active compounds read low 1.02 | S. cerevisiae deletion strains, locus YNL298W, strain CLA4, active compounds read low 1.03 | S. cerevisiae deletion strains, locus YNL307C, strain MCK1, active compounds read low 1.04 | S. cerevisiae deletion strains, locus YNL322C, strain KRE1 (second series), active compounds read low 1.01 | S. cerevisiae deletion strains, locus YNR049C, strain mso1, active compounds read low 1.01 | S. cerevisiae deletion strains, locus YNR052C, strain pop2, active compounds read low 1.02 | S. cerevisiae deletion strains, locus YOL006C, strain TOP1, active compounds read low 0.993 | S. cerevisiae deletion strains, locus YOL012C, strain htz1 1.14 | S. cerevisiae deletion strains, locus YOL147C, strain pex11, active compounds read low 1.03 | S. cerevisiae deletion strains, locus YOR001W, strain rrp6, active compounds read low 1.02 | S. cerevisiae deletion strains, locus YOR061W, strain CKA2, active compounds read low 1.01 | S. cerevisiae deletion strains, locus YOR069W, strain VPS5, active compounds read low 1 | S. cerevisiae deletion strains, locus YOR070C, strain gyp1, active compounds read low 1.01 | S. cerevisiae deletion strains, locus YOR080W, strain dia2, active compounds read low 1.01 | S. cerevisiae deletion strains, locus YOR083W, strain WHI5, active compounds read low 1.02 | S. cerevisiae deletion strains, locus YOR106W, strain vam3, active compounds read low 1.03 | S. cerevisiae deletion strains, locus YOR136W, strain idh2, active compounds read low 1.02 | S. cerevisiae deletion strains, locus YOR144C, strain elg1, active compounds read low 1.01 | S. cerevisiae deletion strains, locus YOR184W, strain ser1, active compounds read low 1.03 | S. cerevisiae deletion strains, locus YOR231W, strain MKK1, active compounds read low 0.995 | S. cerevisiae deletion strains, locus YOR265W, strain rbl2, active compounds read low 1.01 | S. cerevisiae deletion strains, locus YOR270C, strain vph1, active compounds read low 1.04 | S. cerevisiae deletion strains, locus YOR290C, strain snf2, active compounds read low 1 | S. cerevisiae deletion strains, locus YOR316C, strain cot1, active compounds read low 1.02 | S. cerevisiae deletion strains, locus YPL051W, strain arl3, active compounds read low 1.02 | S. cerevisiae deletion strains, locus YPL055C, strain LGE1, active compounds read low 1.01 | S. cerevisiae deletion strains, locus YPL078C, strain atp4, active compounds read low 1.03 | S. cerevisiae deletion strains, locus YPL106C, strain sse1, active compounds read low 1.01 | S. cerevisiae deletion strains, locus YPL240C, strain hsp82, active compounds read low 1.01 | S. cerevisiae deletion strains, locus YPL256C, strain CLN2, active compounds read low 1.03 | S. cerevisiae deletion strains, locus YPR119W, strain clb2, active compounds read low 1.02 | S. cerevisiae deletion strains, locus YPR141C, strain kar3, active compounds read low 1.02 | S. cerevisiae deletion strains, locus YPR163C, strain tif3, active compounds read low 1.04 | S. cerevisiae deletion strains, locus YPR167C, strain met16, active compounds read low 1.02 | S. cerevisiae deletion strains, strain wtn01, active compounds read low 1.02 | S. cerevisiae strains, strain wild type, active compounds read low 0.999
